# This is part of a sample that, as a whole, favours compounds with a hit. Of some 79,000 tested, about 15% had one in any assay. A number with no mark means an inactive call. Active and inactive are the calls of the source. Rule as the data show it: active = growth inhibition above about 70%; inactive = the rest.
# How the values were obtained:
# [1] = NCI Yeast Anticancer Drug Screen. Data for the rad50 strain (AID 155);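 also: 0% = growth of vehicle-only cultures of the same strain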; details: S. cerevisiae rad50 strain growth inhibition, stronger effect = higher value
# How it was run: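 Readout: growth inhibition relative to vehicle-treated cultures. Compound exposure was carried out in a genetically defined yeast strain deficient in DNA damage repair.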
# [2] = NCI Yeast Anticancer Drug Screen. Data for the mec2-1 strain (AID 157); details: S. cerevisiae mec2-1 strain, stronger effect = higher value
# How it was run: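 Strain: mec2-1 (DNA repair/cell cycle alteration). Compound exposure, then growth measured; inhibition expressed relative to vehicle.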
# [3] = NCI Yeast Anticancer Drug Screen. Data for the sgs1 mgt1 strain (AID 161);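 also: 0% = growth of cultures given vehicle only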; details: S. cerevisiae sgs1 mgt1 strain, stronger effect = higher value
# How it was run: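 Read-out: growth inhibition vs vehicle controls. Cells: mutant yeast strain deficient in DNA damage repair.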
# [4] = NCI Yeast Anticancer Drug Screen. Data for the cln2 rad14 strain (AID 165);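 also: 0% = growth equal to vehicle treated cultures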; details: S. cerevisiae cln2 rad14 strain, stronger effect = higher value
# How it was run: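 Compounds are applied to the cln2 rad14 yeast strain, and growth is then compared with that of vehicle-treated cultures to give inhibition.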
# [5] = NCI Yeast Anticancer Drug Screen. Data for the bub3 strain (AID 167); details: S. cerevisiae bub3 mutant strain, stronger effect = higher value
# How it was run: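 Readout: yeast growth inhibition, expressed relative to vehicle-only wells. The test organism is a mutant strain from a panel with lesions in DNA repair or checkpoint genes.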
# [6] = NCI Yeast Anticancer Drug Screen. Data for the mlh1 rad18 strain (AID 175); details: S. cerevisiae mlh1 rad18 strain growth inhibition, stronger effect = higher value
# How it was run: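 Read-out is yeast growth inhibition, calculated against vehicle-only controls. The compound was applied to a strain engineered with DNA damage repair alterations.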
# [7] = at 5.0 µM (retest, dose inferred, filed as 0.5)
# [8] = at 50.0 µM (retest, dose inferred, filed as 5.0)
Compound,"growth inhibition [1, 7]","growth inhibition [1, 8]",growth inhibition ([1]; at 50.0 µM),"growth inhibition [2, 7] [%]","growth inhibition [2, 8]",growth inhibition ([2]; at 50.0 µM),"growth inhibition [3, 7]","growth inhibition [3, 8]",growth inhibition ([3]; at 50.0 µM),"growth inhibition [4, 7]","growth inhibition [4, 8]",growth inhibition ([4]; at 50.0 µM),"growth inhibition [5, 7]","growth inhibition [5, 8]",growth inhibition ([5]; at 50.0 µM),"growth inhibition [6, 7]","growth inhibition [6, 8]",growth inhibition ([6]; at 50.0 µM)
c1ccc2c(c1)CCc1[nH]c3c(c1-2)-c1ccccc1CC3,24%,94% (active),87.5% (active),16,96% (active),91.2% (active),21%,94% (active),90.4% (active),62%,95% (active),88.4% (active),69%,94% (active),89.8% (active),31%,91% (active),86.3% (active)
CN(C)c1ccc(/C=C/C(=O)c2ccc([N+](=O)[O-])cc2)cc1,38%,48%,-21.7%,45,42%,-16%,-9%,24%,-16.7%,24%,41%,-4.5%,21%,23%,-13.4%,34%,45%,-47.2%
CCC(Sc1ccccc1[N+](=O)[O-])[N+](=O)[O-] (stereo not given),1%,0%,88.7% (active),0,-4%,90.8% (active),3%,-1%,49.1%,-2%,-6%,43.7%,0%,-11%,97.1% (active),-1%,1%,55.1%
C/C(O)=C(/C=N\C(=S)Nc1ccc(Cl)c(Cl)c1)C(=O)Nc1ccccc1C,-11%,40%,67%,-6,26%,39.6%,1%,22%,73.5% (active),-7%,34%,-10.2%,-15%,13%,51.6%,11%,22%,57.7%
O=C1C=C(c2ccccc2)O/C1=C\C(=O)c1ccc(Cl)cc1,48%,48%,89.3% (active),43,43%,90.9% (active),54%,54%,86.4% (active),14%,14%,87.5% (active),22%,22%,88% (active),44%,44%,84.5% (active)
S=c1sc2c(s1)SCCOCCOCCOCCS2,-4%,3%,29.3%,5,7%,0.95%,-12%,5%,30.6%,12%,8%,31.1%,4%,36%,22.2%,-15%,-13%,23.4%
c1ccc(N=c2sc3ccccc3sc2=Nc2ccccc2)cc1,94% (active),32%,51%,56,50%,32.4%,71% (active),60%,21.8%,96% (active),69%,59.5%,93% (active),76% (active),31.7%,93% (active),56%,-16%
CCc1cccc(C)c1NC(=O)C(=O)C(C#N)c1ccc(C)cc1 (stereo not given),-3%,27%,28.5%,0,5%,13.2%,-25%,-1%,17.9%,8%,18%,13.7%,-4%,39%,16.1%,13%,24%,23.9%
O=C1C(=O)C(Br)(c2ccccc2)C(=O)C1c1ccccc1 (stereo not given),-16%,4%,52.5%,-22,2%,71.4% (active),-19%,8%,13.2%,-2%,72% (active),93.8% (active),85% (active),97% (active),97.7% (active),7%,20%,97.7% (active)
CCOC(=O)C(=NNc1ccccc1)C(=O)OCC,2%,50%,42.4%,-3,2%,33.2%,-4%,16%,42.5%,-1%,4%,-14.6%,-1%,27%,46.9%,1%,25%,62.9%
Cc1cc(N=NC(N)=S)c2ccccc2c1O,4%,22%,76.2% (active),-3,1%,24.9%,-5%,16%,6.7%,-2%,-23%,-22.1%,2%,15%,37.2%,-40%,-1%,53.8%
Cc1cc(SCc2ccccc2)cc(C)[o+]1,-1%,92% (active),17.4%,18,99% (active),44.4%,-20%,88% (active),60.1%,-1%,93% (active),55.8%,-2%,96% (active),61.5%,-6%,96% (active),63.7%
Oc1ccc(C2SC(c3ccc(O)cc3)SC(c3ccc(O)cc3)S2)cc1 (stereo not given),14%,98% (active),97.6% (active),-1,96% (active),99.3% (active),-23%,99% (active),99% (active),23%,98% (active),98.4% (active),30%,99% (active),98.1% (active),35%,99% (active),98.8% (active)
Cc1c(Cl)cc2[nH]c(C(F)(F)F)nc2c1Cl,3%,66%,63%,8,76% (active),75.2% (active),3%,79% (active),71.2% (active),10%,71% (active),65.1%,2%,56%,41.5%,3%,72% (active),70.5% (active)
Cc1ccc(S(=O)(=O)C(=S)Sc2ccccc2)cc1,6%,82% (active),45.5%,8,89% (active),39.5%,10%,88% (active),80.6% (active),6%,63%,33.7%,17%,90% (active),36.5%,11%,92% (active),79.8% (active)
OCCCNc1nc2c(Cl)cc(Cl)cc2c2ccccc12,16%,49%,50%,6,28%,15.4%,8%,30%,72.7% (active),-6%,-16%,19.4%,-6%,-5%,76.2% (active),4%,30%,92.8% (active)
Cn1c(=O)c2c(nnc(-c3ccccc3)[n+]2[O-])n(C)c1=O,-3%,46%,99.5% (active),-1,97% (active),99.7% (active),1%,90% (active),99.7% (active),2%,43%,99% (active),-3%,60%,99.6% (active),-6%,95% (active),99.6% (active)
CC(=O)N=C1N(/C=C2\C(=O)Oc3ccccc3C2=O)C(=O)/C(=C/c2ccc(Cl)cc2Cl)N1C,1%,92% (active),91.8% (active),11,96% (active),95% (active),7%,90% (active),94.2% (active),-3%,91% (active),89.8% (active),23%,87% (active),93.4% (active),-4%,91% (active),91.6% (active)
CN(C)C=C1C(Cl)=C(C=O)CC(C=O)=C1Cl,2%,24%,12.3%,3,26%,23.1%,3%,36%,63.7%,-2%,3%,40.3%,-2%,9%,18.5%,0%,-12%,89.5% (active)
Cc1[nH]c2ccccc2c1/C=C1/CCCCCCC1=O,-1%,45%,93.8% (active),-20,34%,93.6% (active),-11%,66%,96.5% (active),3%,24%,91.6% (active),-2%,41%,93.5% (active),-7%,72% (active),97.3% (active)

# Reference: PubChem BioAssay (NCI)
